# The list is not random: actives were taken first. Their share in the collection is about 19%.
# HT1080 IDH1KD tx = HT-1080 IDH1 knockdown cell toxicity (counter line). Potency, µM (series often up to 46.1 µM), usual class: cytotoxic. 2% of 360,000 active. HT-1080 IDH1 knockdown viability, ATP luminescence, 48 h
#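 In this qHTS, HT-1080 cells depleted of IDH1 are exposed for 48 h at 37 °C to compound titrations. Toxicity is scored from CellTiter-Glo luminescence, with DMSO as full viability and medium alone as none.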
# HT1080-NT tox = kills 2HG-producing HT-1080-NT fibrosarcoma cells. HT-1080-NT fibrosarcoma viability, CellTiter-Glo ATP luminescence, 48 h. Potency, µM (series often up to 46.1 µM), usual class: cytotoxic. 1.6% of 360,000 active;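 note: NT is the 2HG producing partner of a matched IDH1 knockdown line; nearly all actives have a fitted effect of over 55% in size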
#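 Viability by CellTiter-Glo luminescence after 48 h compound exposure at 37C of HT-1080-NT cells (750/well, RPMI, 5% FBS). % activity scaled between DMSO wells and medium-only wells, then curve-fitted and categorized by curve class.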
# KB-3-1 cytotox = kills parental KB-3-1 adenocarcinoma cells. KB-3-1 viability, CellTiter-Glo ATP luminescence, 72 h. Potency, µM (series often up to 46.1 µM), actives largely listed as cytotoxic. 1.4% of 400,000 active; note: nearly all actives have a fitted effect of over 60% in size
#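 Here the drug-naive KB-3-1 line serves as comparator for MDR sub-line selectivity; cells received compound titrations, 72 h at 37 °C, then CellTiter-Glo readout.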
# KB-V1 cytotox = KB-V1 MDR subline cytotoxicity; KB-V1 MDR cells viability, CellTiter-Glo, 72 h; 3.4% of 400,000 active; Potency, µM (doses to about 46.1 µM), usual class: cytotoxic; note: nearly all actives have a fitted effect of over 60% in size
#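 Following 72 h at 37 degrees C with compound, KB-V1 cell viability was read by CellTiter-Glo luminescence, medium being phenol-red-free DMEM plus 10% FBS; concentration-response parameters came from normalized, curve-fitted qHTS data.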
# TDP1 cell noCPT = qHTS for Inhibitors of human tyrosyl-DNA phosphodiesterase 1 (TDP1): qHTS in cells in absence of CPT; 15% of 420,000 active; DT40 Tdp1-/- hTDP1 cells, no CPT, ATP luminescence, 48 h; AID 686978, 2013; Potency, µM (top dose mostly 46.2 µM), hits mostly inhibitors; note: nearly all actives have a fitted effect of over 55% in size
#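 Luminescent ATP content (CellTiter-Glo) served as the growth readout. Knockout chicken DT40 cells expressing human TDP1 were exposed to compounds without camptothecin for a minimum 48 hr at 37 °C.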
# TDP1 cell CPT = growth inhibition of DT40 Tdp1-/-;hTDP1 cells with camptothecin (screen for TDP1 inhibitors). chicken DT40 Tdp1-/-;hTDP1 cells + 20 nM CPT, ATP luminescence, 48 h. Potency, µM (doses to about 46.2 µM), most hits filed as inhibitors. 12% of 420,000 active; note: nearly all actives have a fitted effect of over 55% in size
#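 Chicken DT40 Tdp1-/- cells complemented with human TDP1, 400 cells/well, exposed to compounds plus 20 nM camptothecin for at least 48 h at 37 C; viability read as ATP content by CellTiter-Glo luminescence.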
# A number is an active result; 0 = inactive; ? = inconclusive; - = no result shown; [ ] = remark or other dose. Calls come from the whole dose curve; as a rule, active = well fitted curve in the direction sought with a large enough effect; inconclusive = small, poorly fitted or top-dose-only effect, or another doubt; inactive = no such curve, though single readings can be large; an effect the other way counts as inactive or inconclusive.
SMILES,HT1080 IDH1KD tx,HT1080-NT tox,KB-3-1 cytotox,KB-V1 cytotox,TDP1 cell noCPT,TDP1 cell CPT
CC(C)(C)c1csc(NC(=O)c2ccc3nccnc3c2)n1,0,0,0,0,18.4µM,16.4µM
O=C(COC(=O)c1cnccn1)Nc1ncc(C(F)(F)F)cc1Cl,0,0,0,0,0,0
O=C(Nc1nnc(-c2ccncc2)o1)c1ccc(Br)s1,?,0,20.6µM,?,13µM,14.6µM
Cc1c(C(=O)N2CCOCC2)c(S(=O)(=O)N2CCN(c3ccc(Cl)cc3)CC2)c(C)n1C,0,0,0,?,0,0
O=[N+]([O-])c1ccc(Sc2cccc[n+]2[O-])c2nonc12,0.58µM,0.15µM,?,?,0.021µM,0.0058µM
CCn1c(CNC(=O)c2ccc(OC)cc2)nnc1SCC(=O)Nc1cccc(C)c1,-,-,0,?,0,0
COc1ccc(CCNC(=O)COc2cc(O)c3c(c2)OC(C)(C)CC3=O)cc1,0,0,0,0,?,?
CN(C)c1ccc(NC(=O)C2CCCN(S(=O)(=O)c3ccccc3)C2)cc1 (configuration not stated),0,0,?,?,23µM,15µM
COC(=O)C1=CN(c2ccc(Oc3ccccc3)cc2)C(N)=C(C#N)C1c1cccc(OC)c1OC (configuration not stated),0,0,?,?,13µM,15µM
CC[C@@H](NC(=O)[C@@H](Cc1ccccc1)NC(=O)CC[C@H]1O[C@@H](n2ccc(=O)[nH]c2=O)[C@H](O)[C@@H]1O)c1ccccc1,0,0,0,0,0,0
CCOc1cc(CNC(=O)C(NS(=O)(=O)c2cccs2)C(C)C)cc(OCC)c1OCC (configuration not stated),-,-,0,0,0,0
CC(C)(C)n1nnnc1C(c1ccccc1)N1CCN(C(=O)C2CCCO2)CC1 (configuration not stated),0,0,0,0,0,0
CCC1CCCCN1c1nc2c(C=O)c(C)nn2c2ccccc12 (configuration not stated),0,0,0,0,16µM,21µM
O=C(NC(=S)Nc1ccccc1N1CCOCC1)c1ccc(-c2cccc(Cl)c2)o1,0,0,0,0,?,?
Cc1ccc2c(c1)N(C)/C(=C/c1cccc[n+]1C)S2,10µM,21µM,0.92µM,0,0.52µM,3.7µM
CCOc1ccccc1NC(=O)CSC1=Nc2ccccc2C2=NC(CC(=O)NCc3ccc4c(c3)OCO4)C(=O)N12 (configuration not stated),-,-,0,0,23µM,?
CCCCNc1nc(Oc2ccc(=O)n(C)n2)nc(N2CCOCC2)n1,-,-,0,0,0,0
COc1ccc(/C=C2\SC(=Nc3ccccc3Cl)NC2=O)c(OC)c1,?,?,?,?,14.6µM,25.9µM
O=C(c1cc2ccccc2cc1O)N1CCN(c2ccc([N+](=O)[O-])cc2)CC1,0,0,0,0,15µM,29µM
Cc1ccccc1CN1CCN(CC(=O)NCCCN2CCN(c3ccc(F)cc3)CC2)C1=O,0,0,?,?,13µM,16µM
CC[C@H](C)[C@H](NC(=O)[C@H](C)NC(=O)[C@H](CC(N)=O)NC(=O)[C@H](CCCCN)NC(=O)[C@H](Cc1ccccc1)NC(=O)[C@H](CC(C)C)NC(=O)[C@@H](NC(=O)[C@@H](NC(=O)[C@H](CC(C)C)NC(=O)[C@@H]1CCCN1C(=O)[C@@H](NC(=O)[C@H](CCC(N)=O)NC(=O)[C@H](CO)NC(=O)[C@H](CCCCN)NC(=O)[C@H](CCC(=O)O)NC(=O)[C@H](CO)NC(=O)[C@@H](NC(=O)[C@H](CCSC)NC(=O)[C@H](Cc1ccccc1)NC(=O)CNC(=O)CNC(=O)[C@@H](N)Cc1ccc(O)cc1)[C@@H](C)O)[C@@H](C)O)C(C)C)[C@@H](C)O)C(=O)N[C@H](C(=O)N[C@@H](CCCCN)C(=O)N[C@@H](CC(N)=O)C(=O)N[C@@H](C)C(=O)N[C@@H](Cc1ccc(O)cc1)C(=O)N[C@@H](CCCCN)C(=O)N[C@@H](CCCCN)C(=O)NCC(=O)N[C@@H](CCC(=O)O)C(=O)O)[C@@H](C)CC,-,-,-,-,0[4.12 µM],0[4.12 µM]
CC(C)c1ccc(S(=O)(=O)N2CCN(C(=O)c3ccncc3)CC2)cc1,0,0[9.24 µM],0,0,?,0
CCOC(=O)c1c(NC(=O)CN2C(=O)NC3(CCC(C)CC3)C2=O)sc(C)c1-c1ccc(C)cc1 (configuration not stated),0,0,0,0,18µM,21µM
COc1ccc(-c2noc(CCC(=O)N3CCN(c4cccc(C(F)(F)F)c4)CC3)n2)cc1,0[9.24 µM],0,0,?,23µM,?
O=C(CC1N=C2c3ccccc3N=C(SCC(=O)Nc3ccccc3F)N2C1=O)NCc1ccc2c(c1)OCO2 (configuration not stated),-,-,0,0,?,?
SMILES,HT1080 IDH1KD tx,HT1080-NT tox,KB-3-1 cytotox,KB-V1 cytotox,TDP1 cell noCPT,TDP1 cell CPT
COc1ccc(Cn2c(N)c(C#N)c3nc4ccccc4nc32)cc1OC,0,0,0,0,0,0
Cc1cc(/C=C(\C#N)C(=O)N2CCCCC2)cc(C)c1O,18µM,16µM,16µM,?,26µM,18µM
COc1cc(CC(=O)C(=O)O)oc(=O)c1,0,0,0,?,0,0
Cc1[nH]n(-c2ccccc2)c(=O)c1/C=N/n1c(C)nc2ccccc2c1=O,0,0,0,?,?,?
C=CCn1c(=NC(=O)CN2C(=O)CCC2=O)sc2cccc(OC)c21,0,0,0,0,?,?
COc1ccc(CCNC(=O)CCCCn2c(=O)c3ccccc3n(Cc3cc(C)ccc3C)c2=O)cc1OC,-,-,0,?,0,0
Nc1nccs1,0,0,-,-,0,0
CC(C)c1ccc(CNC(=O)c2ccc(N3CCCC3)c(NC(=O)NCc3ccc(F)cc3)c2)cc1,-,-,0,0,?,?
COc1ccccc1N(C)S(=O)(=O)c1ccc(C(=O)Nc2nc(C)c(C(C)=O)s2)cc1,0,0,0,0,?,?
COc1cc(/C=N/N=C2/NC(=O)C(c3ccccc3)S2)ccc1O (configuration not stated),0,0,0,0,0,0
COc1cccc(C(C(=O)NC2CCCC2)N2CCN(c3cc(C)ccc3C)CC2)c1OC (configuration not stated),?,?,?,16µM,21µM,21µM
O=C1C2C3c4ccccc4C(c4ccccc43)[C@@H]2C(=O)N1c1ccccn1 (some centres not stated),0,0,0,0,21µM,?
Cc1c(C(=O)Nc2ccc(F)c(F)c2)oc2ccc(S(=O)(=O)N3CCC4(CC3)OCCO4)cc12,-,-,-,-,12µM,13µM
CCN(CC)C(=O)CSC1=N/C(=C/c2ccco2)C(=O)N1c1ccc(OC)c(Cl)c1,0,0,0,0,?,20.6µM
O=C(NCC1CC1(Cl)Cl)Nc1ccc(Cl)c(Cl)c1 (configuration not stated),29.1µM,18.4µM,?,?,?,?
O=C(Nc1cccc([N+](=O)[O-])c1)C12CC3CC(C1)CC(n1cnc([N+](=O)[O-])n1)(C3)C2,0,0,0,0,?,26µM
Cn1cc(-c2cc3n(n2)CCC(=O)N3CCCC(=O)Nc2ccccc2Cl)c2ccccc21,-,-,0,0,18µM,18µM
O=C(Nc1nc(C2C3CC4CC(C3)CC2C4)cs1)c1cc2cc([N+](=O)[O-])ccc2oc1=O (configuration not stated),0,0,0,0,9.2µM,12µM
N#Cc1ccccc1S(=O)(=O)N1CCN(c2nc(-c3cccnc3)nc3ccccc23)CC1,0,0,0,0,?,?
O=C(Nc1cccc(OC(=O)c2cccnc2)c1)c1cccnc1,0,0,0,0,10.3µM,10.3µM
Cc1ccc(-n2ncc3c2CC(C)(C)CC3NC(=O)CCN2CCCCC2=O)cc1 (configuration not stated),0,0,-,-,0,0
O=C(Nc1ccccc1)c1nc[nH]c1C(=O)NCCCCCCNC(=O)c1[nH]cnc1C(=O)Nc1ccccc1,0,0,?,?,8.2µM,7.3µM

# High-throughput results deposited in PubChem BioAssay by National Center for Advancing Translational Sciences (NCATS).
